# Legend:
# Experiment in all cases: DAPPL (digital affinity profiling via proximity ligation, sequencing); 10 mM Tris-HCl pH 7.5, 50 mM NaCl, 1 mM DTT, 4% glycerol, room temperature, 30 min; GST-TFs on glutathione beads, 16-mer random dsDNA library, 0.1% formaldehyde crosslink after washing; high values mean tight binding
# [1] = molecular target: T1, FEV (Homo sapiens, UniProt Q99581 1-238); conditions: protein: recombinant; tags: N-terminal GST; dsDNA, one strand shown
# T1 sequence: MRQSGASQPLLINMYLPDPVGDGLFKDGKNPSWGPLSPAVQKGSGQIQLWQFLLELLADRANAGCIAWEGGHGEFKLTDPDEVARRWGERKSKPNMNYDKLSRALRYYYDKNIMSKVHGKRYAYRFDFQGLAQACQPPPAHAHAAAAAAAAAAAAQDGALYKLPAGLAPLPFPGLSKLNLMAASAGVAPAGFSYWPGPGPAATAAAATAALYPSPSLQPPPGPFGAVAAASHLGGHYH
# Method in brief: (§1)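 Pools were built from human transcription factors expressed in yeast as GST fusions, captured on glutathione beads and DNA-barcoded, along with a tag-only sample. Incubation with 200 nmole of a 16-mer random double-stranded DNA library lasted 30 min at room temperature in Tris/NaCl/DTT/glycerol buffer, and was followed by washing, 0.1% formaldehyde crosslinking, proximity ligation, PCR amplification and Illumina NextSeq500 sequencing. Binding signal is the quotient of each hexamer's read frequency for a factor and its frequency for the tag-only sample.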
# [2] = molecular target: ETV5 (Homo sapiens, UniProt P41161 1-510); conditions: protein: recombinant; tags: N-terminal GST; dsDNA, one strand shown
# Method in brief: as §1
# [3] = molecular target: HSF1 (Homo sapiens, UniProt Q00613 1-529); conditions: protein: recombinant; tags: N-terminal GST; chain copies: 3; dsDNA, one strand shown
# Method in brief: as §1
# [4] = molecular target: T2, SPIC (Homo sapiens, UniProt Q8N5J4 1-248); conditions: protein: recombinant; tags: N-terminal GST; dsDNA, one strand shown
# T2 sequence: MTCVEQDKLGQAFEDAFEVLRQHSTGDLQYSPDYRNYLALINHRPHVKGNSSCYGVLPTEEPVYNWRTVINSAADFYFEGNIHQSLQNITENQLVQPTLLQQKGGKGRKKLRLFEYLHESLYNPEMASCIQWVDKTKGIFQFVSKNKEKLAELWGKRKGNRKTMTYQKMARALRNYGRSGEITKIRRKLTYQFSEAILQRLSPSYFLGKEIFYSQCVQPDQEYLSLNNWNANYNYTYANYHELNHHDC
# Method in brief: as §1
# [5] = molecular target: ELF4 (Homo sapiens, UniProt Q99607 1-663); conditions: protein: recombinant; tags: N-terminal GST; dsDNA, one strand shown
# Method in brief: as §1
# [6] = molecular target: T3, ELK4 (Homo sapiens, UniProt P28324-2 1-405); conditions: protein: recombinant; tags: N-terminal GST; dsDNA, one strand shown
# T3 sequence: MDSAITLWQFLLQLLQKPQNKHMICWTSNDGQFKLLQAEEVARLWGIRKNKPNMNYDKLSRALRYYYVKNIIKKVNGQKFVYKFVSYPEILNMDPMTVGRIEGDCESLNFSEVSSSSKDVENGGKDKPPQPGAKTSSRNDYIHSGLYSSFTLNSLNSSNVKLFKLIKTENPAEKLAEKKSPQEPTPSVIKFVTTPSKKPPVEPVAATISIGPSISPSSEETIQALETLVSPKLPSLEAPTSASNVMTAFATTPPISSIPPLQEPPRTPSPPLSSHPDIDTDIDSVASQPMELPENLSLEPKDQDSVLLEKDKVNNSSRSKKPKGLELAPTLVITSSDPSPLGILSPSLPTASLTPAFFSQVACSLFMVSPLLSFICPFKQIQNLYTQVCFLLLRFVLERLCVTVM
# Method in brief: as §1
# [7] = molecular target: T4, ETV2 (Homo sapiens, UniProt O00321 1-342); conditions: protein: recombinant; tags: N-terminal GST; dsDNA, one strand shown
# T4 sequence: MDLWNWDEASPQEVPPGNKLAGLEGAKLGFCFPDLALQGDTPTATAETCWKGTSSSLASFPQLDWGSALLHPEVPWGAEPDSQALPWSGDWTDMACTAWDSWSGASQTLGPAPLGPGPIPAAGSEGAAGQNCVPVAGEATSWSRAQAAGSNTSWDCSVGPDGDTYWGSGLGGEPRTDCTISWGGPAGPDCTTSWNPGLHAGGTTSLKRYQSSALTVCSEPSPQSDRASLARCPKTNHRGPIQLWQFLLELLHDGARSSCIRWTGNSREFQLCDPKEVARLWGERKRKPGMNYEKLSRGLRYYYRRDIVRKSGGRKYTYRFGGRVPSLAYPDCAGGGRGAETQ
# Method in brief: as §1
# [8] = molecular target: T5, ELF3 (Homo sapiens, UniProt P78545 1-371); conditions: protein: recombinant; tags: N-terminal GST; dsDNA, one strand shown
# T5 sequence: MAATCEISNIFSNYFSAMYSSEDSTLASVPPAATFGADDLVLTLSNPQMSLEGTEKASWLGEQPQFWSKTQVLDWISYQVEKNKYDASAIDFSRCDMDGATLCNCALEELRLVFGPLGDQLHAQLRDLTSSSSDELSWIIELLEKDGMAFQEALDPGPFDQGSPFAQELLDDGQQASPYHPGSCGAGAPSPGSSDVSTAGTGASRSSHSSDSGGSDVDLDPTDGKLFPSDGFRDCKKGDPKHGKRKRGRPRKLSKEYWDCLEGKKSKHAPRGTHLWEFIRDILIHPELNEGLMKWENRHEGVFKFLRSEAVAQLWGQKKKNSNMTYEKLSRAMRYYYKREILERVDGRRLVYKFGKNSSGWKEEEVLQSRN
# Method in brief: as §1
# [9] = molecular target: CRX (Homo sapiens, UniProt O43186 1-299); conditions: protein: recombinant; tags: N-terminal GST; dsDNA, one strand shown
# Method in brief: as §1
# [10] = molecular target: ETV1 (Homo sapiens, UniProt P50549 1-477); conditions: protein: recombinant; tags: N-terminal GST; dsDNA, one strand shown
# Method in brief: as §1
# [11] = molecular target: T6, ERF (Homo sapiens, UniProt P50548 1-548); conditions: protein: recombinant; tags: N-terminal GST; dsDNA, one strand shown
# T6 sequence: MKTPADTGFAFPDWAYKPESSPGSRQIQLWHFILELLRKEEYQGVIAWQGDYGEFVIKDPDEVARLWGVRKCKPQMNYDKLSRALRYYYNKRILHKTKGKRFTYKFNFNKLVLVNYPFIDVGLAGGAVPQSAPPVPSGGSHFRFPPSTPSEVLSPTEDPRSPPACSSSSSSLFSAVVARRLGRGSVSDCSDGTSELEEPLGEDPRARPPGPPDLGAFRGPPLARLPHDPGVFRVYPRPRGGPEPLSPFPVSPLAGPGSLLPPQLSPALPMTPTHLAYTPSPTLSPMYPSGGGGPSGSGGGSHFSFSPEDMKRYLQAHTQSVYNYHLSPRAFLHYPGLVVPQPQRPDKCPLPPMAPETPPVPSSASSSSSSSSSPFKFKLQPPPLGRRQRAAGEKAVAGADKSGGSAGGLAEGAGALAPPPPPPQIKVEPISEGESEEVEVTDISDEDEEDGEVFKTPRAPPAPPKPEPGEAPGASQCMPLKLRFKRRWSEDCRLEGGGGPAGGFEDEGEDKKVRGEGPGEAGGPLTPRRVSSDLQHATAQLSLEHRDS
# Method in brief: as §1
# [12] = molecular target: T7, ETV3L (Homo sapiens, UniProt Q6ZN32 1-361); conditions: protein: recombinant; tags: N-terminal GST; dsDNA, one strand shown
# T7 sequence: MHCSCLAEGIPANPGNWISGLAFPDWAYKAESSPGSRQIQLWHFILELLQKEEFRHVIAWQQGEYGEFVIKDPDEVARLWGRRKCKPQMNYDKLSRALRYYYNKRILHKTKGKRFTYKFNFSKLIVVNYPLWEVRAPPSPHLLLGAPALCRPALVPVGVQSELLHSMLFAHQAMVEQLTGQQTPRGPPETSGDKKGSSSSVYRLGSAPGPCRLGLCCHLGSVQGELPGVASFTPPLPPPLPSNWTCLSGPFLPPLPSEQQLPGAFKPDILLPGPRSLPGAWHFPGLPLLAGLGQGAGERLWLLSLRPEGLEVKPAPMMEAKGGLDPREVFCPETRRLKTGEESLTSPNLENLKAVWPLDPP
# Method in brief: as §1
# [13] = molecular target: T8, ETS2 (Homo sapiens, UniProt P15036 1-469); conditions: protein: recombinant; tags: N-terminal GST; dsDNA, one strand shown
# T8 sequence: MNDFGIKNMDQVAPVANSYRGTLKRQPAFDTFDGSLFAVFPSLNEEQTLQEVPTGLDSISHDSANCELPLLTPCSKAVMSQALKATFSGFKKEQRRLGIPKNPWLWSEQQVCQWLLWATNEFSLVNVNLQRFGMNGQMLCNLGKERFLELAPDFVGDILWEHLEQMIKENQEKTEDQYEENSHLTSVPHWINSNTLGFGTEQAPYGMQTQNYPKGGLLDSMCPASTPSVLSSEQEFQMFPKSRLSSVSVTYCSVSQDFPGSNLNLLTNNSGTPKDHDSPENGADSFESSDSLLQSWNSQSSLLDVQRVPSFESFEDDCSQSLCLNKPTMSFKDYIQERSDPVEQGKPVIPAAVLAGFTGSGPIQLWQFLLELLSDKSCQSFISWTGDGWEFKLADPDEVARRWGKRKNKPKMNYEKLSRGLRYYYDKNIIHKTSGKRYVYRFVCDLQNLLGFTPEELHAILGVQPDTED
# Method in brief: as §1
# [14] = molecular target: T9, SPDEF (Homo sapiens, UniProt O95238 1-335); conditions: protein: recombinant; tags: N-terminal GST; dsDNA, one strand shown
# T9 sequence: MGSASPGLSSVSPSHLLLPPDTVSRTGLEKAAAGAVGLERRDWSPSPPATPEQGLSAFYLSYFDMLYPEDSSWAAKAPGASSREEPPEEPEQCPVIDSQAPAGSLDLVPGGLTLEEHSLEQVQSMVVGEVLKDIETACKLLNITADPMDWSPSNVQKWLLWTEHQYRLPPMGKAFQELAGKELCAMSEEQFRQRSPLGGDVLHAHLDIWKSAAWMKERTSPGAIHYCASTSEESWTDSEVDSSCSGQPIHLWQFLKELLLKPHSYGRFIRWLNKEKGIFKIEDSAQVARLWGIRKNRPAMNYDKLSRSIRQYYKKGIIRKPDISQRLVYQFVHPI
# Method in brief: as §1
# [15] = molecular target: T10, ETV7 (Homo sapiens, UniProt Q9Y603 1-341); conditions: protein: recombinant; tags: N-terminal GST; dsDNA, one strand shown
# T10 sequence: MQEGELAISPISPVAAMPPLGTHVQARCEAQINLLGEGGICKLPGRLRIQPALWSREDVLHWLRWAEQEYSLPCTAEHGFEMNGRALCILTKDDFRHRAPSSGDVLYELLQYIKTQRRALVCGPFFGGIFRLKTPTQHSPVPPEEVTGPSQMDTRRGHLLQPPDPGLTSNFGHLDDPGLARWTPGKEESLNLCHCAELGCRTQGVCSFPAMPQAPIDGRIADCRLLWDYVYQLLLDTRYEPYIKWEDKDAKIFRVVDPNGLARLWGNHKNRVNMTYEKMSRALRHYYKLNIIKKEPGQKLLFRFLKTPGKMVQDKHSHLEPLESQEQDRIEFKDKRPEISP
# Method in brief: as §1
# [16] = molecular target: T11, ELF5 (Homo sapiens, UniProt Q9UKW6-2 1-255); conditions: protein: recombinant; tags: N-terminal GST; dsDNA, one strand shown
# T11 sequence: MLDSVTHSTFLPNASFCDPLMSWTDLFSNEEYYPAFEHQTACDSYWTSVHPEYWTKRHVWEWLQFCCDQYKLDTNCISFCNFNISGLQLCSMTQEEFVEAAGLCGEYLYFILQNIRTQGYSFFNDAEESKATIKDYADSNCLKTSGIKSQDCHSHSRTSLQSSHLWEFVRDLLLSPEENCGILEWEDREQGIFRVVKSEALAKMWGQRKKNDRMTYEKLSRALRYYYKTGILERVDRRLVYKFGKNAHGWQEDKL
# Method in brief: as §1
# [17] = molecular target: T12, ETV3 (Homo sapiens, UniProt P41162-2 1-143); conditions: protein: recombinant; tags: N-terminal GST; dsDNA, one strand shown
# T12 sequence: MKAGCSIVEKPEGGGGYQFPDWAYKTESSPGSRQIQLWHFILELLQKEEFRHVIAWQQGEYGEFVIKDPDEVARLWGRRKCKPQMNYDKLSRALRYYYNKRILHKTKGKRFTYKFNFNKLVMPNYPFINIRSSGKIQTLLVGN
# Method in brief: as §1
# [18] = molecular target: ETV6 (Homo sapiens, UniProt P41212 1-452); conditions: protein: recombinant; tags: N-terminal GST; dsDNA, one strand shown
# Method in brief: as §1
# ETV1, sequence (P50549 whole entry): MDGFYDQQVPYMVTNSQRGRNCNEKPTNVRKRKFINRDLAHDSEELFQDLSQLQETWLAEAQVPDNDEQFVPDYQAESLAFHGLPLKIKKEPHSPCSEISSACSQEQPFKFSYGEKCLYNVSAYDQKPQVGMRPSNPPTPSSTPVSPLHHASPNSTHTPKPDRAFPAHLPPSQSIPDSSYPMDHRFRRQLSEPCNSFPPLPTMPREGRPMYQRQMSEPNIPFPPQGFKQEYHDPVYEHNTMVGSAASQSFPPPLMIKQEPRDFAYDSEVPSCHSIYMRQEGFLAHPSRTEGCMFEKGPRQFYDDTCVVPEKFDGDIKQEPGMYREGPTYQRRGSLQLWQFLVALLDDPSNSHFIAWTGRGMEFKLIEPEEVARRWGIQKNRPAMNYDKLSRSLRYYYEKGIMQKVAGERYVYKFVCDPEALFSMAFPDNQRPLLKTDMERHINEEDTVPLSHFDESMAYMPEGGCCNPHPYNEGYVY
# ELF4, sequence (Q99607 whole entry): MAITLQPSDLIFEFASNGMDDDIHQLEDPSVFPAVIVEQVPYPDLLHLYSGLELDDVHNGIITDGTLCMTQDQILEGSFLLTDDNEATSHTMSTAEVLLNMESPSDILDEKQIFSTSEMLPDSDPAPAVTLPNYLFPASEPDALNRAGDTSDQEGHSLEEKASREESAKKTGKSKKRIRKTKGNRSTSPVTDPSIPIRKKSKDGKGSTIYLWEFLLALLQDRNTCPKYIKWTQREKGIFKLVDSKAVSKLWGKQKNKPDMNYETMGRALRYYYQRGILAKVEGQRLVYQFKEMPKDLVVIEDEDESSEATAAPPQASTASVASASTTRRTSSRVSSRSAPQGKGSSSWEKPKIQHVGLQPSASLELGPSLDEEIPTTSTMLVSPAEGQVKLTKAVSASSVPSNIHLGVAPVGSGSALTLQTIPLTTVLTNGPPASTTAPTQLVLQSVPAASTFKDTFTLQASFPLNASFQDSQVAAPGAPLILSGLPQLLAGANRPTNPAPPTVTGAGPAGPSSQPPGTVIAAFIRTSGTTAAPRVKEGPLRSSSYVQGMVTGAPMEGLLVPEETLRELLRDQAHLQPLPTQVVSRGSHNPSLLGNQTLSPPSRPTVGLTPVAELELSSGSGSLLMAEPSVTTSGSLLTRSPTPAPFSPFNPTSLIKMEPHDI
# HSF1, sequence (Q00613 whole entry): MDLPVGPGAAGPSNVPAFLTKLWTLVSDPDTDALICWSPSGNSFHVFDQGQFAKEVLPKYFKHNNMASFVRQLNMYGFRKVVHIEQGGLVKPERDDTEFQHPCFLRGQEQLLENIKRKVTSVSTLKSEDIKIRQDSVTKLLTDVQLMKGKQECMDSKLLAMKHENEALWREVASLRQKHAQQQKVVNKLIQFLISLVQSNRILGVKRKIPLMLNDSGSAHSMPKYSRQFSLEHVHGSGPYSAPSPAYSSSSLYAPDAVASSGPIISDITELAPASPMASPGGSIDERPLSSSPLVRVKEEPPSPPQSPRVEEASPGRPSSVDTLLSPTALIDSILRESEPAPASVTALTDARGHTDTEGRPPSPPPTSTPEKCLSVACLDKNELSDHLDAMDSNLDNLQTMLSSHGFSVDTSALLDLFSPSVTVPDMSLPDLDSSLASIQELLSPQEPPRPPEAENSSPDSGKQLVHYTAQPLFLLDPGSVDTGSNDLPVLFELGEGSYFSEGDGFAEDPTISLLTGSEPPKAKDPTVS
# ETV6, sequence (P41212 whole entry): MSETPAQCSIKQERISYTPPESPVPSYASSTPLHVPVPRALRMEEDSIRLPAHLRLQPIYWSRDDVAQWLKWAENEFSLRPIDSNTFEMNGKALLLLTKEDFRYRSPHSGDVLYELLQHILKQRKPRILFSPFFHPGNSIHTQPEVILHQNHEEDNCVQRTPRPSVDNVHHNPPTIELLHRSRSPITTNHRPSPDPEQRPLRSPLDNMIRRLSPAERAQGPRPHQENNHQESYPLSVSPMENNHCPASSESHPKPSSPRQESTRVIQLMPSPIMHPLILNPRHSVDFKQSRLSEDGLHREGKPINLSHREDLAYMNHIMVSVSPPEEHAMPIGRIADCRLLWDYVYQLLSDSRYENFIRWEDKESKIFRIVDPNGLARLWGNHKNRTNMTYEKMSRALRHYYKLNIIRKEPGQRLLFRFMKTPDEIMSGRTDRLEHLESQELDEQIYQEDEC
# ETV5, sequence (P41161 whole entry): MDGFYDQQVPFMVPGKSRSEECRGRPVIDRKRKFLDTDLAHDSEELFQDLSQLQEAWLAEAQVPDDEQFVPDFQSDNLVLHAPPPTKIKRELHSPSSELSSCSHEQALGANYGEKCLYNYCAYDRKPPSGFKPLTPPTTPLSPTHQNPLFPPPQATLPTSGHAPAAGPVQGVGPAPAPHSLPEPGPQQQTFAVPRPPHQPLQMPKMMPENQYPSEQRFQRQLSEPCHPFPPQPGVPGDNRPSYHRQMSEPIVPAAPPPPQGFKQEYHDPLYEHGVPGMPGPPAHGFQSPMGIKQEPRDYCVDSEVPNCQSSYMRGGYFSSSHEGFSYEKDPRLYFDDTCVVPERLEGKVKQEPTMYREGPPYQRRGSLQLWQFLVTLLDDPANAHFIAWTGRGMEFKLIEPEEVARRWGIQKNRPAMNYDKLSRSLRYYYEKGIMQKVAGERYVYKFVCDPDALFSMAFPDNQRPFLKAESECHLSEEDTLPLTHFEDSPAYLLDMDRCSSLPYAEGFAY
# CRX, sequence (O43186 whole entry): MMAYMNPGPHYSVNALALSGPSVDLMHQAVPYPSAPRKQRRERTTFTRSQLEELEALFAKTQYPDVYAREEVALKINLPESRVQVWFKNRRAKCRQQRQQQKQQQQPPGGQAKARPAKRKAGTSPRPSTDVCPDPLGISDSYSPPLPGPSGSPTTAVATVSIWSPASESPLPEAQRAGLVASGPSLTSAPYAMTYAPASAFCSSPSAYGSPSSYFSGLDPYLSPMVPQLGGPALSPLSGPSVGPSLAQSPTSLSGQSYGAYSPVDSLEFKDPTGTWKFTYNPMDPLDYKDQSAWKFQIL
sequence,measurement,setting,value
AGCACT,binding signal,[1],"1.51 fold enrichment (6-mer frequency, TF over GST control)"
same,binding signal,[2],"1.37 fold enrichment (6-mer frequency, TF over GST control)"
same,binding signal,[3],"1.19 fold enrichment (6-mer frequency, TF over GST control)"
same,binding signal,[4],"1.32 fold enrichment (6-mer frequency, TF over GST control)"
same,binding signal,[5],"1.44 fold enrichment (6-mer frequency, TF over GST control)"
same,binding signal,[6],"1.31 fold enrichment (6-mer frequency, TF over GST control)"
same,binding signal,[7],"1.46 fold enrichment (6-mer frequency, TF over GST control)"
same,binding signal,[8],"1.26 fold enrichment (6-mer frequency, TF over GST control)"
same,binding signal,[9],"1.18 fold enrichment (6-mer frequency, TF over GST control)"
same,binding signal,[10],"1.36 fold enrichment (6-mer frequency, TF over GST control)"
same,binding signal,[11],"1.44 fold enrichment (6-mer frequency, TF over GST control)"
same,binding signal,[12],"1.42 fold enrichment (6-mer frequency, TF over GST control)"
same,binding signal,[13],"1.43 fold enrichment (6-mer frequency, TF over GST control)"
same,binding signal,[14],"1.4 fold enrichment (6-mer frequency, TF over GST control)"
same,binding signal,[15],"1.43 fold enrichment (6-mer frequency, TF over GST control)"
same,binding signal,[16],"1.52 fold enrichment (6-mer frequency, TF over GST control)"
same,binding signal,[17],"1.39 fold enrichment (6-mer frequency, TF over GST control)"
same,binding signal,[18],"1.44 fold enrichment (6-mer frequency, TF over GST control)"
